# In the library only some 2.9% were active in any assay of this set; here they are far more common.
# EPAC1 ag val – validation of human EPAC1 agonists; actives 1% (n = 16,000); EPAC1 Rap1b BODIPY-GDP exchange, fluorescence; Potency, µM, inactives show max response, positive = active, usual class: activators; also: nearly all actives have a fitted effect of over 70% in size
# EPAC2 ant val – validation of human EPAC2 antagonists. actives 1.7% (n = 16,000). Potency, µM (series often up to 112 µM), inactives show at the highest dose activity, negative = inhibition, actives largely listed as inhibitors. EPAC2 Rap1B BODIPY-GDP exchange, fluorescence. Q8WZA2;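 also: 100% = activation by cAMP agonist control; nearly all actives have a fitted effect of over 40% in size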
#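 Normalized against a 6.5 mM cAMP agonist control, compounds were tested on 100 nM EPAC2 exchanging Rap1B-bound BODIPY-GDP (250 nM) for 50 uM GDP. Fluorescence drop (ex 480, em 540 nm) was tracked at room temperature over 30 min at 5-min intervals.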
# * marks the source's active call; other numbers are inactive results; i = inactive; ? = inconclusive; ! = not active in a repeat; [ ] = remark or other dose. Calls follow the shape of the dose curve; as a rule, active = well fitted curve in the direction sought with a large enough effect; inconclusive = small, poorly fitted or top-dose-only effect, or another doubt; inactive = no such curve, though single readings can be large; an effect the other way counts as inactive or inconclusive. Unless noted, % is scaled to controls: 0 for no effect and ±100 for the full control effect; potency is read from the fitted curve at half-maximal effect.
SMILES,EPAC1 ag val,EPAC2 ant val
CN[C@]1(c2ccccc2Cl)CCCCC1=O,5.8%,-6.5%
C[C@@H](N)C(=O)c1ccccc1,7.4%,19.2%[239 µM]
Cc1c(C(=O)c2cccc3ccccc23)c2cccc3c2n1[C@H](CN1CCOCC1)CO3,?,-22.9%
O=C1Nc2ccc(Cl)cc2C(c2ccccc2)=NC1O (centres undefined),2.6%,?
CCCCCCCCc1ccc(O)cc1,-224.9%,35.5µM*
C[C@H]1CC[C@]2(NC1)O[C@H]1C[C@H]3[C@@H]4CC[C@H]5C[C@@H](O[C@@H]6O[C@H](CO)[C@H](O[C@@H]7O[C@H](CO)[C@@H](O)[C@H](O[C@@H]8OC[C@@H](O)[C@H](O)[C@H]8O)[C@H]7O[C@@H]7O[C@H](CO)[C@@H](O)[C@H](O)[C@H]7O)[C@H](O)[C@H]6O)CC[C@]5(C)[C@H]4CC[C@]3(C)[C@H]1[C@@H]2C,-2.6%,-4.0%
CCCCc1ccc(C(=O)O)nc1,-0.9%,-6.2%
NCCc1cc(O)c(O)cc1O,112µM*,-9.5%
O=c1[nH]cc(N(CCCl)CCCl)c(=O)[nH]1,-6.4%,70.8µM*
O=C1C(I)=CC(=C(c2cc(I)c(O)c(I)c2)c2ccccc2C(=O)O)C=C1I,7.1%,44.7µM*!
Cl.Cl.Cl.Cl.Cl.Cl.N.N.N.N.NNNNN.NNNNN.O.O.[Ru].[Ru].[Ru],-15.0%,56.2µM*
CCC(=O)O[C@](Cc1ccccc1)(c1ccccc1)[C@H](C)CN(C)C,-102.8%,-3.5%[239 µM]
CCC(=O)O[C@H]1[C@@H](N2CCCCC2)C[C@H]2[C@@H]3CC[C@H]4C[C@H](OC(C)=O)[C@@H](N5CCCCC5)C[C@]4(C)[C@H]3CC[C@@]21C,7.7%,-13.5%
CO[C@H]1[C@@H](O)C[C@H](O[C@H]2[C@@H](O)C[C@H](O[C@H]3[C@@H](O)C[C@H](O[C@H]4CC[C@@]5(C)[C@H](CC[C@@H]6[C@@H]5C[C@@H](O)[C@]5(C)[C@@H](C7=CC(=O)OC7)CC[C@]65O)C4)O[C@@H]3C)O[C@@H]2C)O[C@@H]1C,-30.4%,-8.5%
O=C(O)COc1ccc(Cl)cc1Cl,28.6%,-13.2%
CCCCCCC(C)(C)c1ccc([C@@H]2C[C@H](O)CC[C@@H]2CCCO)c(O)c1,-52.9%,28.2µM*
CCc1cc(OC)c(C[C@@H](C)N)cc1OC,4.3%,-2.8%[239 µM]
C[C@@H](Cc1ccccc1)N(C)C,-13.1%,8.7%
NC(Cc1cc(O)c(O)cc1O)C(=O)O (centres undefined),17.9%,12.6µM*
CC(C)=CCN1CC[C@@]2(C)c3cc(O)ccc3C[C@@H]1[C@@H]2C,-2.0%,16.2%[239 µM]
CC(C)CCC(=O)O[C@H]1CC[C@H]2[C@@H]3CCC4=CC(=O)CC[C@]4(C)[C@H]3CC[C@]12C,6.0%,-13.6%
CN(C)CCCCCCN(C)C (tested in a mixture with another compound),-10.0%,3.3%
CCOC(=O)[C@]12Cc3cc(N(C)C)ccc3[C@H]1N(Cc1ccccc1)C(=O)c1ccccc12,29.3%,79.4µM*
CC[C@H]1C[C@@H]2C[C@H]3c4[nH]c5ccc(OC)cc5c4CCN(C2)[C@@H]13,15.2%,14.6%[239 µM]
C=C[C@H]1CN2CC[C@H]1C[C@H]2[C@H](OC(=O)OCC)c1ccnc2ccc(OC)cc12,-17.7%,-9.7%
SMILES,EPAC1 ag val,EPAC2 ant val
O=C(O)c1ccccc1-c1c2cc(Br)c(=O)cc-2oc2[c]([Hg])c(O)c(Br)cc12,?,i
N#C/C(=C\c1ccc(O)c(O)c1)C(N)=S,-20.9%,?
O=S(=O)(O)C(F)(F)C(F)(F)C(F)(F)C(F)(F)C(F)(F)C(F)(F)C(F)(F)C(F)(F)F,-228.8%,100µM*
N#CC(C#N)=Cc1cc(O)c(O)c(O)c1,-18.8%,89.1µM*!
Cc1ccccc1-n1c(C)nc2ccccc2c1=O,-8.9%,5.0%[239 µM]
Oc1c(Cl)c(Cl)c(Cl)c(Cl)c1Cl,-64.3%,14.1µM*
CC1=NCCc2c1[nH]c1cc(O)ccc21,79.4µM*,i
CCO/N=C(\CC)C1=C(O)CC(c2c(C)cc(C)cc2C)CC1=O (centres undefined),13.2%,?
CCCCCCCCCc1ccc(O)cc1,?,44.7µM*
CCOC(=O)/C=C(C)/C=C/C[C@@H](C)CCCC(C)C,-29.5%,-16.7%
COC(=O)/C(C)=C\CC12OC(C)(C)C3CC(C=C4C(=O)c5c(OC)c6c(c(CC=C(C)C)c5OC431)OC(C)(CCC=C(C)C)C=C6)C2=O (centres undefined),-78.0%,-22.6%
CC(C)[C@H]1C(=O)N2CCC[C@H]2[C@]2(O)O[C@](NC(=O)[C@@H]3C[C@@H]4c5cccc6[nH]cc(c56)C[C@H]4N(C)C3)(C(C)C)C(=O)N12,1.2%,4.9%
C[C@]12CC[C@H](O)C[C@H]1CC[C@@H]1[C@@H]2CC[C@]2(C)[C@@H](c3ccc(=O)oc3)C[C@H]3O[C@]132,-9.8%,-5.0%
NCCc1ccc(O)cc1,4.6%,-19.7%
CCCCC/C=C\C/C=C\C/C=C\C/C=C\CCCC(=O)NCC(=O)O,8.5%,40.3%
O=C1C[C@@H]2OCC=C3CN4CC[C@]56c7ccccc7N1[C@H]5[C@H]2[C@H]3C[C@H]46,2.5%,-1.8%
O=c1oc2ccccc2c(O)c1C(CC(O)c1ccc(-c2ccc(Br)cc2)cc1)c1ccccc1 (centres undefined),-13.9%,79.4µM*
